# Compound activity: PubChem, Broad Institute
# A selection follows.
# aSyn 5UTR act = Activators via SNCA 5'UTR binding, MLPCN; actives 7.1% (n = 300,000); activity score, % (tested at 7.5 µM), hits read low; alpha-synuclein 5'UTR reporter, activators screen; in the data active means activity score below about -60%
# An asterisk follows results filed as active.
SMILES,aSyn 5UTR act
COC(=O)CNc1c(-c2ccccc2)nc2ccc(Br)cn12,-69.0*
CCCC(=O)N1CCN(c2nc3ccc(CC)cc3s2)CC1,-115.6*
NC(=O)c1cccnc1Nc1cccc([N+](=O)[O-])c1,-109.2*
COc1ccccc1C(=O)N=c1sc2c(C)ccc(OC)c2n1C,-80.3*
CC1=NN(C(N)=S)C(=O)C1N=Nc1cccc(Cl)c1 (stereo not given),-86.0*
Cc1nn(-c2ccccc2)c2c1C(O)n1c(nc3ccccc31)S2 (stereo not given),-67.2*
Cc1ccc(C(=O)Nc2cccc3cccnc23)cc1C,-87.0*
c1ccc2[nH]c(CSc3nc4ccccc4o3)nc2c1,-77.7*
COC(=O)c1sc(NC(=S)NC(=O)c2ccccc2Cl)nc1C,-145.9*
CCN(CC)c1ccc(NC(=S)NCC2CCCO2)cc1 (stereo not given),-82.8*
C/C(=C\C(=O)Nc1nccs1)c1ccccc1,-197.1*
COc1ccc(Nc2ncnc3sccc23)cc1,-97.6*
CCOC(=O)c1cn2nc(Oc3ccccc3)ccc2n1,-148.8*
Cc1ccc(NC2=CC(=O)C(=O)c3ccccc32)cc1,102.9
CN(C)/C=C/C(=O)c1cnc(-c2cccc(Cl)c2)s1,-145.9*
CCCCCCC(=O)Nc1ccc(Br)cn1,-62.2*
O=C(N/N=C/c1ccc(F)cc1)c1sccc1OCc1ccc(F)cc1,-94.3*
O=c1oc2cc(OCc3c(F)cccc3Cl)ccc2cc1-c1ccccn1,-107.4*
C/C(=N\Nc1nncc2ccccc12)c1cccc(OC(F)F)c1,-97.4*
Cn1c(/C=C/c2ccccc2)nc2ccccc2c1=O,-137.5*
CC1Cc2ccccc2N1C(=O)CSc1ncc(-c2ccc(F)cc2)n1C (stereo not given),-125.6*
O=C(NCc1ccc(F)cc1)c1c2c(nc3ccccc13)CCC2,-70.6*
COc1cc(C2=NOC(C(=O)NCc3ccc(F)cc3)C2)cc(OC)c1OC (stereo not given),77.1
O=C(c1ccc2oc(CCCc3ccccc3)nc2c1)N1CCCCC1CO (stereo not given),-87.5*
CCSc1nnc(NC(=O)c2ccc(C)o2)s1,-72.1*
SMILES,aSyn 5UTR act
CCOC(=O)N1CCN(C(=O)CSCC(=O)Nc2nc(-c3ccc(C)cc3)cs2)CC1,-85.2*
CCCN1CCC(=O)N(CCSc2ccccc2)CC1,-115.4*
O=C(Nc1ccc(OC(F)(F)F)cc1)c1cnccn1,-195.0*
CCOc1ccc(C(=O)Nc2nnc(S(=O)(=O)N(C)Cc3ccco3)s2)cc1,-138.7*
COc1ccc(C2=NN(CN3C(=O)C(=O)c4ccccc43)C(c3cccc([N+](=O)[O-])c3)C2)cc1 (stereo not given),-70.3*
COc1cccc(OCc2cc(C(=O)NC3CCOCC3)no2)c1,-138.7*
Cc1ccc(C2=NN(S(C)(=O)=O)C(c3ccc4c(c3)OCO4)C2)cc1 (stereo not given),-265.1*
N#C/C(=C/Nc1ccccc1)c1ccsc1,-78.7*
COc1cc(NC(=O)c2ccc3snnc3c2)cc(OC)c1,-64.6*
COc1ccccc1OCC(=O)NC1CCCCCC1,-76.4*
O=C(NCCc1ccc(Cl)cc1)c1ccc(Br)s1,-180.1*
COc1cccc(-c2nnc(SCC(=O)Nc3cc(C)on3)o2)c1,-66.2*
CCOC(=O)C(=CN=C(N)Nc1nc2ccccc2o1)C(=O)OCC,-118.9*
Nc1ccc(Br)cc1-c1nc2ccccc2[nH]c1=O,-102.0*
O=C(NC1CCCCCC1)c1ccc(CN2CCOCC2)cc1,-122.2*
Cc1ccnc(NC(=O)CCCNC(=O)c2ccc(Cl)cc2)c1,-181.7*
C/C(=N\Nc1ccc(C(=O)O)cc1)c1ccc(-n2ccnc2)cc1,-70.2*
CC(=O)Nc1ccc(NC(=O)c2ccco2)cc1,-71.1*
COc1cc(NC(=O)c2ccc(Cl)cc2)c(OC)cc1NC(=O)CN1CCCCC1,-67.9*
Cc1cc2nc(/C=C/c3cccnc3)[nH]c2cc1C,92.1
COc1ccc(C(=O)/C=C/Nc2cc(C)on2)cc1,-93.6*
Brc1ccc(-c2ccc(/C=N/Nc3nc4ccccc4[nH]3)o2)cc1,-227.1*
O=C(NCCn1ccc2ccccc21)c1ccc2c(c1)OCO2,-108.3*
Cn1c(-c2ccc(Cl)cc2)cnc1N,-126.4*
O=C(Cn1ncc(Cl)c(Cl)c1=O)N1CCOCC1,-61.6*
SMILES,aSyn 5UTR act
CN(C)c1ccc(/C=C/C=C2/SC(=S)N(c3ccccc3)C2=O)cc1,-76.0*
O=C(NCC(=O)N1CCN(c2ccccc2O)CC1)c1cccs1,-62.9*
O=C(CN1CCCC1)Nc1ccc(-c2nc3cc(NC(=O)CN4CCCC4)ccc3o2)cc1,-118.5*
COC(=O)c1ccc(NC(=O)c2ccc3nsnc3c2)cc1,-111.2*
N=C1C(c2nc3ccccc3s2)=C(O)CN1Cc1ccccc1,-341.5*
Cc1cc(C)n(-c2nnc3c4ccccc4n(C)c3n2)n1,-68.9*
CCCN(CCC)CCNC(=O)c1cc2c(-c3ccccc3F)nn(C)c2s1,-61.7*
CC(=O)Cc1nsc(Nc2ccc(C)cc2)n1,-92.6*
Cc1cccc(NC(=O)Nc2ccc3c(c2)CCC3)c1,-115.7*
CC(Oc1ccc(Cl)cc1Cl)c1nc(-c2ccc(NC(=O)c3ccco3)cc2)no1 (stereo not given),-147.2*
Brc1ccccc1-n1nnc(-c2cccnc2)n1,-75.8*
COc1cccc(NC(=O)/C=C/c2ccccc2[N+](=O)[O-])c1,-202.4*
COc1ccc(-c2csc(=NCCO)n2-c2ccccc2)cc1,-98.8*
CC(C)(C)NC(=O)C(=O)N/N=C/c1cccs1,-120.3*
CS(=O)(=O)Nc1ccc(OCc2ccccc2)cc1,-167.9*
O=c1[nH]c2cc3c(cc2cc1CN(Cc1nnnn1C1CCCC1)C1CCCC1)OCCO3,-79.3*
Cc1csc2ncc(C(=O)Nc3ccccc3Cl)c(=O)n12,-204.3*
CC1CCN(C(=O)CNC(=O)c2ccc(Cl)cc2Cl)CC1,-81.0*
Oc1ccccc1CNc1cnc2ccccc2c1,-259.7*
Cn1c(CSc2nc3ccccc3s2)nc2ccccc21,-139.6*
CN(C)c1ccc(/C=N/NC(=O)c2ccc3c(c2)OCO3)cc1,-103.6*
Cc1ccc2nsnc2c1NC(=S)NC(=O)c1ccco1,-93.7*
O=S(=O)(c1ccc(Cl)cc1)N1c2ccccc2Oc2nc3ccccc3nc21,-96.4*
O=C(Nc1ccc2oc(=O)ccc2c1)c1ccc(-c2cccc([N+](=O)[O-])c2)o1,91.5
Cc1ccccc1C(=O)N1CCN(c2ccc(NC(=O)c3ccc4c(c3)OCO4)cc2)CC1,47.7
SMILES,aSyn 5UTR act
CC(C)(C)c1cc(NC(=O)c2cccs2)no1,-76.5*
Cc1cc(N=NC(=O)c2ccccc2O)c2ccccc2c1O,-123.3*
CCOC(=O)c1c(C)[nH]c(C(=O)OCc2ccc(F)cc2)c1C,-170.0*
Cc1cc(N2CCN(c3nc(-c4ccc([N+](=O)[O-])cc4)cs3)CC2)c2ccccc2n1,65.7
N/C(=N\OC(=O)Cc1ccccc1)c1ccc(Br)cc1,-79.9*
Nc1ncccc1OCc1ccc(Cl)c(Cl)c1,-148.6*
COc1ccc(-n2cc3ccc([N+](=O)[O-])cc3n2)cc1,-90.5*
Cc1cccc(Nc2nc(-c3sc(C)nc3C)cs2)c1,-149.4*
CC(=O)Nc1ccc(-c2csc(-c3cccnc3)n2)cc1,-112.0*
CS(=O)(=O)N1CCN(c2ccc(NC(=O)c3ccc(Br)o3)cc2)CC1,-123.4*
Cc1cnc(NC(=O)CC(C)c2ccccc2)s1 (stereo not given),-196.5*
CCOC(=O)C1(Cc2cccc(OC)c2)CCCN(C(=O)c2cc(CC(C)C)[nH]n2)C1 (stereo not given),-118.0*
COCc1nc(-c2ccc(-c3ccc(OC)cc3)nc2OC)no1,-122.7*
COc1ccc(CNc2ncc(-c3ccc(F)cc3)n2C)c2ccccc12,65.1
